Bioassay records deposited in PubChem by several laboratories.
Shown are actives, neighbours in structure and some others; about 4% of the full set was active somewhere.
Autofluor counter = compound fluorescence in toxin protease inhibitor counterscreen; fluorescence intensity (test concentration not listed); hit rate 3.1% among 360,000; compound autofluorescence counterscreen, microsphere flow cytometry; stronger effect = higher value; in the data active means fluorescence intensity above about 16000; inconclusive means no clear call, values can overlap the other calls
BoNT F protease = BoNT F light chain protease inhibition; Multiplex microsphere protease cleavage assay, flow cytometry; inhibition, % at 10 µM; hit rate 0.22% among 360,000; AID 588497; in the data active means inhibition above about 35%, passing the limit was not always enough; inconclusive means no clear call, values can overlap the other calls; further: plate controls were buffer without enzyme for full effect and enzyme alone for no effect
DUSP3 inh = blocks human VHR1 dual specificity phosphatase. recombinant VHR phosphatase, pNPP absorbance. inhibition, % at 13.3 µM. hit rate 0.52% among 290,000. AID 1654; in the data active means inhibition above about 50%
Target sequence (P51452 whole entry, looked up): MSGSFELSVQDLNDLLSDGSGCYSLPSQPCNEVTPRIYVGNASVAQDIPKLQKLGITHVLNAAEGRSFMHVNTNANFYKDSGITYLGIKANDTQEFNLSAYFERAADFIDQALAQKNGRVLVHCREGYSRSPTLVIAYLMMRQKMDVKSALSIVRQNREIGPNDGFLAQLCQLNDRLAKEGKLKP
BoNT-A LC inh2 = inhibitors of Botulinum neurotoxin A light chain protease. multiplex microsphere protease substrate cleavage, flow cytometry. inhibition, % at 10 µM. hit rate 0.17% among 360,000; further: plate controls were buffer without enzyme for full effect and enzyme alone for no effect
MazF activator = increases E. coli MazEF RNase cleavage of RNA | P0AE70 | activation, % at 20 µM | FAM/BHQ RNA-DNA oligo cleavage fluorescence, 5 h | hit rate 0.32% among 350,000; in the data active means activation above about 50%
Target sequence (P0AE70 whole entry, looked up): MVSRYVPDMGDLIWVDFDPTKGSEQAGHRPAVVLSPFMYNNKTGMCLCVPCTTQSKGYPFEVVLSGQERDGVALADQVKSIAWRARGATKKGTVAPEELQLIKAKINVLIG
Anthrax LF inh2 = anthrax lethal factor protease inhibition; P15917; multiplex microsphere protease cleavage assay, LF; inhibition, % at 10 µM; hit rate 0.12% among 360,000; AID 588501; further: plate controls were buffer without enzyme for full effect and enzyme alone for no effect
Active calls of the source: *; i = inactive; ? = inconclusive; . = no result shown; ! = not active in a repeat. Unless noted, no stated cut-off is given here; in the data, active means inhibition above about 30%; inconclusive means no clear call, values can overlap the other calls; inactive means below that.

SMILES | Autofluor counter | BoNT F protease | DUSP3 inh | BoNT-A LC inh2 | MazF activator | Anthrax LF inh2
CN(CC(=O)NCCc1ccc(S(N)(=O)=O)cc1)CC(=O)Nc1cccc(F)c1 | ? | ? | . | 2.6 | -2.1 | 3.9
O=C(CSc1nc2cc(Cl)ccc2o1)NCCc1ccccc1 | 19890* | -3.7 | 9.9 | -1.2 | -4.2 | -0.1
O=C(CCCCn1c(=O)c2ccccc2n(Cc2ccc(F)cc2Cl)c1=O)NCc1ccco1 | 2082 | -1.7 | 3.0 | -0.7 | 2.8 | -6.0
Cc1nnc(SCc2c(Cl)cccc2Cl)n(N)c1=O | 4415 | -1.0 | -2.2 | 0.2 | 2.3 | -0.6
Cc1ccc(/C=N/NC(=O)C2CC(=O)N(c3ccccc3)C2)s1 (centres undefined) | 2782 | 30.5 | -1.7 | 2.5 | -2.8 | 0.8
Cc1cc2n(n1)C(c1cn(-c3ccccc3)nc1C)Nc1c(C)cccc1-2 (centres undefined) | ? | -5.8 | 3.3 | -1.1 | -2.2 | -22.6
COC(=O)[C@H](CCSC)NC(=O)NCCc1ccc(F)cc1 | 23311* | -2.2 | 22.9 | -0.6 | 6.2 | -2.4
CC(C)(C)n1ncc2c(=O)n(Cc3ccc(Cl)cc3Cl)cnc21 | 2480 | 2.0 | -15.0 | 0.5 | 2.8 | 1.5
CCn1c(SCC(=O)NNC(=O)Cc2ccccc2)nnc1-c1ccncc1 | 4247 | -10.2 | 12.9 | -2.5 | 1.5 | -0.2
Cc1cc(C)nc(N2CCCC(C(=O)NCc3cccs3)C2)n1 (centres undefined) | 21442* | 3.1 | -7.7 | 3.4 | -2.0 | -3.6
O=C(NCc1cccs1)C1CCCN(c2nc3ccccc3o2)C1 (centres undefined) | 16144* | 0.8 | -2.8 | 1.2 | 5.6 | 0.8
Cc1cccc(-n2c(-c3csc(C(C)C)c3)n[nH]c2=S)c1 | 20031* | 9.4 | -12.2 | 7.2 | -16.6 | -10.7
NC(c1ccccc1)c1csc(NC(=O)Nc2ccccc2Oc2ccccc2)n1 (centres undefined) | 3913 | -11.3 | . | -0.5 | . | -4.8
Cc1cc(NC(=O)CSc2nnc(CNc3cccc(C(F)(F)F)c3)n2Cc2ccco2)no1 | 17703* | -6.5 | 29.5 | -3.2 | 5.3 | -4.0
Cn1c(N)c(C(=O)COC(=O)CCC(=O)c2cccs2)c(=O)n(C)c1=O | 9696 | -11.5 | 22.3 | -1.4 | -3.8 | -3.1
CCOC(=O)C1=C(CSc2nc(CC)c(C)cc2C#N)OC(N)=C(C#N)C1c1ccc(OC)cc1 (centres undefined) | 8114 | -5.1 | -22.7 | 1.7 | -20.8 | 1.3
O=C(O)c1ccccc1-c1c2cc(I)c(=O)c(I)c-2oc2c(I)c(O)c(I)cc12 | 3911 | 38.2*! | . | 64.3* | i | 32.9*
CN(C)C(=O)CSc1nc(-c2ccccc2)c(-c2ccccc2)o1 | 4178 | -13.9 | 50.7* | -0.5 | -5.7 | -0.2
CC(=O)Nc1ccc(N2CCCC(C)C2)c([N+](=O)[O-])c1 (centres undefined) | 5157 | -1.6 | 20.8 | -1.5 | -2.5 | 0.7
NC(=O)CC1NC(=O)c2ccccc21 (centres undefined) | 23615* | 1.9 | 1.0 | 0.2 | 2.4 | 2.4
O=C(O)c1ccccc1NS(=O)(=O)c1ccc(NN=Cc2ccc(F)cc2)c([N+](=O)[O-])c1 | 4296 | -3.0 | . | 0.2 | -16.7 | 0.2
N#C/C(=C/c1ccc(C(=O)O)cc1)C(=O)NCc1ccccc1 | 17589* | -8.6 | -0.6 | ? | 3.1 | -1.8
CC(Sc1nc(=O)cc(N)n1CCc1ccccc1)C(=O)NCc1ccccc1 (centres undefined) | 3498 | -4.6 | 6.0 | -0.7 | 11.3 | -8.3
COc1cc(/C=C(/C#N)C(=O)NCc2ccccc2)cc(OC)c1OC | . | . | 16.5 | . | 1.8 | .
CCCOc1ccc(C(=O)N2CCN(c3ccc(NC(=O)CC)cc3Cl)CC2)cc1 | 20982* | -4.0 | 13.5 | ? | 1.9 | 1.3
SMILES | Autofluor counter | BoNT F protease | DUSP3 inh | BoNT-A LC inh2 | MazF activator | Anthrax LF inh2
CCC(C)(C)C1CCC(=NNS(=O)(=O)c2ccc(C)c([N+](=O)[O-])c2)CC1 (centres undefined) | 2569 | -9.1 | 34.2 | 0.0 | 125.1* | -2.1
O=S(=O)(c1ccc2ccccc2c1)N1CCCCCC1 | 4219 | 0.6 | 4.0 | -0.7 | -0.7 | 1.7
O=C(CSc1cccc(C(F)(F)F)c1)Nc1ccc(Cl)cc1Cl | 19968* | -2.0 | 24.2 | ? | -1.5 | -0.2
CCOC(=O)c1[nH]c(C)c(C(=O)N2CCN(c3cccc(Cl)c3)CC2)c1C | 19964* | 1.4 | -8.7 | 2.1 | -10.5 | 0.1
CCC(=O)Oc1ccc(C2NC(=O)c3ccccc3O2)cc1OC (centres undefined) | . | . | 59.7* | . | -4.2 | .
CC(C)C(=O)Nc1ccc(-c2nnc(-c3ccccc3)o2)cc1 | 2842 | -15.1 | -22.4 | 2.5 | 0.2 | -20.6
Cc1cc(C)n(-c2ccn(Cc3ccc(Cl)cc3Cl)c(=O)n2)n1 | 23685* | -3.9 | 11.7 | -2.5 | 2.2 | -1.3
CCCCN(c1ccccc1)S(=O)(=O)c1ccc2c(c1)CCN2C(=O)CCC(=O)O | 22207* | 1.4 | -19.2 | 1.7 | -2.2 | -6.0
